Measurements as given in PubChem BioAssay AID1159580 (chemical genetic matrix, 2015).
In all, about 5,500 compounds went through this assay and about 2,000 (36%) were called active. Another 18% or so got no clear call; they are omitted. No stated cut-off is given here; in the data, active means normalized growth mostly below about 0.91 (no sharp cut-off); inconclusive means no clear call, values can overlap the other calls; inactive means mostly above about 0.92. This is one part of the list.

Assay: chemical genetic growth profiling, strain panel (AID 1159580);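 further: tested at 20 µM; growth read once vehicle control cultures reached saturation at 30 °C; 1 = growth at the plate median or of vehicle wells; lower values mean less growth of the strain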
Conditions: growth OD

Measured: normalized growth

COc1ccc(OC)c(C(O)C(C)N)c1 (stereo unspecified)
inactive: S. cerevisiae deletion strains, locus YJR066W, strain TOR1, active compounds read low 0.991 | S. cerevisiae deletion strains, locus YJR075W, strain HOC1, active compounds read low 0.999 | S. cerevisiae deletion strains, locus YKL009W, strain mrt4, active compounds read low 0.995 | S. cerevisiae deletion strains, locus YKL068W, active compounds read low 0.997 | S. cerevisiae deletion strains, locus YKL085W, strain MDH1 (second series), active compounds read low 1 | S. cerevisiae deletion strains, locus YKL085W, strain MDH1, active compounds read low 1 | S. cerevisiae deletion strains, locus YKL160W, strain elf1, active compounds read low 0.983 | S. cerevisiae deletion strains, locus YKL190W, strain CNB1, active compounds read low 1.02 | S. cerevisiae deletion strains, locus YKR001C, strain vps1, active compounds read low 1 | S. cerevisiae deletion strains, locus YKR026C, strain gcn3, active compounds read low 0.994 | S. cerevisiae deletion strains, locus YKR091W, strain srl3, active compounds read low 0.989 | S. cerevisiae deletion strains, locus YLL001W, strain dnm1, active compounds read low 0.972 | S. cerevisiae deletion strains, locus YLL026W, active compounds read low 0.99 | S. cerevisiae deletion strains, locus YLL041C, strain sdh2, active compounds read low 1 | S. cerevisiae deletion strains, locus YLR027C, strain aat2, active compounds read low 0.987 | S. cerevisiae deletion strains, locus YLR039C, strain RIC1, active compounds read low 1.07 | S. cerevisiae deletion strains, locus YLR058C, strain SHM2, active compounds read low 1.01 | S. cerevisiae deletion strains, locus YLR102C, strain apc9, active compounds read low 0.992 | S. cerevisiae deletion strains, locus YLR113W, strain HOG1, active compounds read low 1.08 | S. cerevisiae deletion strains, locus YLR221C, strain rsa3, active compounds read low 0.994 | S. cerevisiae deletion strains, locus YLR258W, strain gsy2, active compounds read low 1.01 | S. cerevisiae deletion strains, locus YLR262C, strain YPT6 (second series), active compounds read low 0.999 | S. cerevisiae deletion strains, locus YLR262C, strain YPT6, active compounds read low 1.08 | S. cerevisiae deletion strains, locus YLR268W, strain sec22, active compounds read low 1 | S. cerevisiae deletion strains, locus YLR320W, strain mms22, active compounds read low 0.989 | S. cerevisiae deletion strains, locus YLR330W, strain CHS5, active compounds read low 1.01 | S. cerevisiae deletion strains, locus YLR342W, strain FKS1 (second series), active compounds read low 1.01 | S. cerevisiae deletion strains, locus YLR342W, strain FKS1, active compounds read low 0.976 | S. cerevisiae deletion strains, locus YLR357W, strain rsc2, active compounds read low 0.971 | S. cerevisiae deletion strains, locus YLR370C, strain arc18, active compounds read low 0.988 | S. cerevisiae deletion strains, locus YLR371W, strain rom2, active compounds read low 0.989 | S. cerevisiae deletion strains, locus YLR384C, strain iki3, active compounds read low 0.987 | S. cerevisiae deletion strains, locus YLR418C, strain cdc73, active compounds read low 1.02 | S. cerevisiae deletion strains, locus YML016C, strain PPZ1, active compounds read low 1.02 | S. cerevisiae deletion strains, locus YML032C, strain rad52, active compounds read low 0.977 | S. cerevisiae deletion strains, locus YML120C, strain ndi1, active compounds read low 0.997 | S. cerevisiae deletion strains, locus YML124C, strain tub3, active compounds read low 0.993 | S. cerevisiae deletion strains, locus YMR078C, strain ctf18, active compounds read low 0.987 | S. cerevisiae deletion strains, locus YMR125W, strain sto1, active compounds read low 0.994 | S. cerevisiae deletion strains, locus YMR129W, active compounds read low 0.978 | S. cerevisiae deletion strains, locus YMR205C, strain PFK2, active compounds read low 1 | S. cerevisiae deletion strains, locus YMR223W, strain ubp8, active compounds read low 0.996 | S. cerevisiae deletion strains, locus YMR231W, strain pep5, active compounds read low 0.99 | S. cerevisiae deletion strains, locus YMR263W, strain SAP30, active compounds read low 1.03 | S. cerevisiae deletion strains, locus YMR307W, strain GAS1, active compounds read low 0.992 | S. cerevisiae deletion strains, locus YNL067W, strain RPL9B, active compounds read low 1.02 | S. cerevisiae deletion strains, locus YNL071W, strain lat1, active compounds read low 1 | S. cerevisiae deletion strains, locus YNL128W, strain TEP1, active compounds read low 1.01 | S. cerevisiae deletion strains, locus YNL153C, strain GIM3, active compounds read low 1.04 | S. cerevisiae deletion strains, locus YNL175C, strain NOP13, active compounds read low 0.996 | S. cerevisiae deletion strains, locus YNL183C, strain NPR1, active compounds read low 1.01 | S. cerevisiae deletion strains, locus YNL197C, strain WHI3, active compounds read low 1.01 | S. cerevisiae deletion strains, locus YNL209W, strain ssb2, active compounds read low 1 | S. cerevisiae deletion strains, locus YNL224C, strain SQS1, active compounds read low 1.01 | S. cerevisiae deletion strains, locus YNL233W, strain BNI4, active compounds read low 1.02 | S. cerevisiae deletion strains, locus YNL248C, strain rpa49, active compounds read low 0.997 | S. cerevisiae deletion strains, locus YNL250W, strain rad50, active compounds read low 0.978 | S. cerevisiae deletion strains, locus YNL271C, strain bni1, active compounds read low 1 | S. cerevisiae deletion strains, locus YNL298W, strain CLA4, active compounds read low 1 | S. cerevisiae deletion strains, locus YNL307C, strain MCK1, active compounds read low 0.976 | S. cerevisiae deletion strains, locus YNL322C, strain KRE1 (second series), active compounds read low 0.991 | S. cerevisiae deletion strains, locus YNL322C, strain KRE1, active compounds read low 1.01 | S. cerevisiae deletion strains, locus YNR049C, strain mso1, active compounds read low 0.99 | S. cerevisiae deletion strains, locus YNR052C, strain pop2, active compounds read low 0.992 | S. cerevisiae deletion strains, locus YOL006C, strain TOP1, active compounds read low 1.13 | S. cerevisiae deletion strains, locus YOL012C, strain htz1 1.17 | S. cerevisiae deletion strains, locus YOL147C, strain pex11, active compounds read low 0.979 | S. cerevisiae deletion strains, locus YOR001W, strain rrp6, active compounds read low 0.992 | S. cerevisiae deletion strains, locus YOR061W, strain CKA2, active compounds read low 1.02 | S. cerevisiae deletion strains, locus YOR069W, strain VPS5, active compounds read low 1.01 | S. cerevisiae deletion strains, locus YOR070C, strain gyp1, active compounds read low 0.999 | S. cerevisiae deletion strains, locus YOR080W, strain dia2, active compounds read low 0.99 | S. cerevisiae deletion strains, locus YOR083W, strain WHI5 (second series), active compounds read low 1.01 | S. cerevisiae deletion strains, locus YOR083W, strain WHI5, active compounds read low 0.961 | S. cerevisiae deletion strains, locus YOR106W, strain vam3, active compounds read low 0.986 | S. cerevisiae deletion strains, locus YOR136W, strain idh2, active compounds read low 0.982 | S. cerevisiae deletion strains, locus YOR144C, strain elg1, active compounds read low 0.985 | S. cerevisiae deletion strains, locus YOR184W, strain ser1, active compounds read low 0.978 | S. cerevisiae deletion strains, locus YOR231W, strain MKK1, active compounds read low 1.07 | S. cerevisiae deletion strains, locus YOR265W, strain rbl2, active compounds read low 0.997 | S. cerevisiae deletion strains, locus YOR270C, strain vph1, active compounds read low 1.01 | S. cerevisiae deletion strains, locus YOR290C, strain snf2, active compounds read low 1.01 | S. cerevisiae deletion strains, locus YOR316C, strain cot1, active compounds read low 0.991 | S. cerevisiae deletion strains, locus YPL051W, strain arl3, active compounds read low 0.991 | S. cerevisiae deletion strains, locus YPL055C, strain LGE1, active compounds read low 1.06 | S. cerevisiae deletion strains, locus YPL078C, strain atp4, active compounds read low 0.961 | S. cerevisiae deletion strains, locus YPL106C, strain sse1, active compounds read low 1.01 | S. cerevisiae deletion strains, locus YPL240C, strain hsp82, active compounds read low 0.991 | S. cerevisiae deletion strains, locus YPL241C, strain CIN2, active compounds read low 1.01 | S. cerevisiae deletion strains, locus YPL256C, strain CLN2, active compounds read low 1.06 | S. cerevisiae deletion strains, locus YPR119W, strain clb2, active compounds read low 0.988 | S. cerevisiae deletion strains, locus YPR141C, strain kar3, active compounds read low 0.984 | S. cerevisiae deletion strains, locus YPR163C, strain tif3, active compounds read low 0.98 | S. cerevisiae deletion strains, locus YPR167C, strain met16, active compounds read low 0.996 | S. cerevisiae deletion strains, strain wtn01, active compounds read low 1.01 | S. cerevisiae strains, strain wild type, active compounds read low 1.01
